In PubChem BioAssay AID411 (National Center for Advancing Translational Sciences (NCATS), 2006) one finds Potency and activity change, negative = inhibition data, which are given here for 53 molecules.

Out of some 72,000 compounds screened, about 1,600 (2.2%) were called active. Where a call stands in place of a potency, no number is given. This is one part of a sample in which actives are shown more often than they occur. Values without a mark were called inactive. Calls follow the shape of the dose curve; as a rule, active = well fitted inhibition curve with a large enough effect; inconclusive = small, poorly fitted or top-dose-only effect; inactive = flat fitted curve, though single readings scatter.
Potency is read from the fitted curve at half-maximal effect.

Sequence of Luciferin 4-monooxygenase (Photinus pyralis) (P08659 whole entry, looked up): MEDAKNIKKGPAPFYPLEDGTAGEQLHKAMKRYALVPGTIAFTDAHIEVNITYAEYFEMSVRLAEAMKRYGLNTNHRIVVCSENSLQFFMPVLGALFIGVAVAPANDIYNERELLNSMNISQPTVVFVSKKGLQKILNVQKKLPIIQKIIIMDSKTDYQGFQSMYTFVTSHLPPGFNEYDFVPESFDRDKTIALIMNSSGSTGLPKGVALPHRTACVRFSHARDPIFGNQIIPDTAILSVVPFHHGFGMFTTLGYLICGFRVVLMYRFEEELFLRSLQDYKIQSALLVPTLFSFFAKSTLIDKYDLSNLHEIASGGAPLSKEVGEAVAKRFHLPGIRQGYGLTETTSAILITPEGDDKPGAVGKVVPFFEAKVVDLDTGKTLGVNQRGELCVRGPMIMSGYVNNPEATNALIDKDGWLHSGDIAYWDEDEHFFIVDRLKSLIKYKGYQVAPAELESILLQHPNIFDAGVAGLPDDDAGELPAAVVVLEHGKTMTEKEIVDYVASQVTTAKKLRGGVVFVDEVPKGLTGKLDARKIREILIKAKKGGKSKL

The assay concerns the target Luciferin 4-monooxygenase (Photinus pyralis) (UniProt P08659). As to the kind of experiment: qHTS Assay for Inhibitors of Firefly Luciferase. Also: nearly all actives have a fitted effect of over 40% in size. The following applies: purified firefly luciferase, luminescence, 8 min; series mostly up to 57.1 µM. The method, then:
To aid in the interpretation of high-throughput screening (HTS) results derived from luciferase-based assays, we used quantitative HTS, an approach that defines the concentration-response behavior of each library sample, to profile the ATP-dependent luciferase from Photinus pyralis against more than 72 000 samples. Luciferase (PKLight, Cambrex Corporation) was assayed for its ability to generate light using ATP and luciferin as substrates. The ATP concentration in the assay (10 uM) was within the linear range of enzyme activity for the assay conditions used. See following reference for further details: [1] Auld DS, Southall NT, Jadhav A, Johnson RL, Diller DJ, Simeonov A, Austin CP, Inglese J. Characterization of chemical libraries for luciferase inhibitory activity. J Med Chem. 2008 Apr 24;51(8):2372-86. Auld DS, Zhang YQ, Southall NT, Rai G, Landsman M, Maclure J, Langevin D, Thomas CJ, Austin CP, Inglese J. A Basis for Reduced Chemical Library Inhibition of Firefly Luciferase Obtained from Directed Evolution. J. Med. Chem., 2009, 52 (5), pp 1450#1458 [3] Auld DS, Thorne N, Nguyen DT, Inglese J. A specific mechanism for nonspecific activation in reporter-gene assays. ACS Chem Biol. 2008 Aug 15;3(8):463-70. Auld DS, Thorne N, Maguire WF, Inglese J. Mechanism of PTC124 activity in cell-based luciferase assays of nonsense codon suppression. Proc Natl Acad Sci U S A. 2009 Mar 3;106(9):3585-90. Inglese J, Auld DS, Jadhav A, Johnson RL, Simeonov A, Yasgar A, Zheng W, Austin CP. Quantitative high-throughput screening: a titration-based approach that efficiently identifies biological activities in large chemical libraries. Proc Natl Acad Sci U S A. 2006 Aug 1;103(31):11473-8.
Four uL of substrate mix (final concentration, 50 mM imidazole pH 7.2, 50 mM KCl, 7 mM MgCl2, 10 uM ATP, 0.01% Tween 20, 0.05% BSA) was dispensed into white 1536 well plates. Twenty-three nL of compound was delivered by a pin tool and 2 uL of luciferase detector mix (PKLight, Cambrex) was added. Following 8-minute incubation at ambient temperature, luminescence was measured by a ViewLux (Perkin Elmer) at 5 seconds exposure/plate.
With `COc1cc(OC)c(C(=O)Nc2ccc(N(C)C)cc2)cc1OC`, the Potency is 15.8 µM (active).

In the case of `O=C(Nc1cccnc1)c1ccc2c(c1)OCO2`, the Potency entry is “inactive”.

For the molecule `Cc1nnc(SCC(=O)N2CCc3ccccc32)n1-c1ccccc1`, the Potency entry was “inactive”.

For `O=S(=O)(N1CCOCC1)N1CCN(c2ccccc2F)CC1`, the Potency entry was “inactive”.

Regarding `CCc1ccccc1N(CC(=O)N1CCN(c2ccccc2F)CC1)S(C)(=O)=O`, the Potency result was “inactive”.

Turning to `CCOC(=O)Cc1csc(NC(=O)CSc2nc(C)cc(=O)[nH]2)n1`, the Potency entry was “inactive”.

With `COc1ccc(-c2nnc(SCC(=O)c3cccs3)o2)c(OC)c1`, the Potency was 12.6 µM (active).

Consider `COc1ccc(NC(=O)c2ccc(OC)cc2)cc1`, for which the Potency is 2 µM (active).

On to `O=C(c1cc(-c2cccc(O)c2)on1)N1CCc2ccccc2C1`, for which the Potency result was “inactive”.

Take `CCOC(=O)CCc1c(C)c2ccc(OCc3nn[nH]n3)c(C)c2oc1=O`: the Potency result was “inactive”.

As for `N#CC1=C(N)Oc2cc(O)ccc2C1C1CCCCC1` (stereo not drawn), the Potency result is “inactive”.

Take `Cn1c(-c2ccco2)nc2cc3ccccc3cc21`: the Potency was 0.501 µM (active).

In the case of `Cc1nnc(SCC(=O)NCCOc2ccc(Cl)cc2)n1-c1ccccc1`, the Potency entry is “inactive”.

For the molecule `CC(=O)N1CCN(C(=O)c2cccc(S(=O)(=O)Nc3ccc(C)cc3)c2)CC1`, the Potency entry was “inactive”.

For the molecule `Cc1cccc(-n2ncc3c(N4CCc5ccccc54)ncnc32)c1`, the Potency result is “inactive”.

Turning to `COc1ccc(OCC(=O)N2CCN(C(=O)COc3ccccc3)CC2)cc1`, the Potency result was “inactive”.

`C=CCN(CC=C)C(=O)CN1C(=O)c2ccccc2C1=O`: the Potency result is “inactive”.

In the case of `CCOC(=O)CSc1nnc(-c2cccc(Br)c2)o1`, the Potency entry was “inactive”.

For the molecule `CSc1nnc2c(n1)OC(c1cn(C)c3ccccc13)N(C(C)=O)c1ccccc1-2` (stereo not drawn), the Potency entry was “inactive”.

On to `CCCCSc1nnc(-c2ccc(C)cc2)o1`, for which the Potency was 15.8 µM (active).

With `Cc1ccc(C(=O)Nc2ccc3c(c2)OCO3)cc1S(=O)(=O)N1CCCCC1`, the Potency entry is “inactive”.

On to `CCCN1C2=C(C(=O)CCC2)C(c2ccc(O)c(Br)c2)C2=C1CCCC2=O`, for which the Potency result was “inactive”.

Turning to `Cc1cc(Cl)c(S(=O)(=O)Nc2ccc3c(c2)OCCO3)cc1OCC(N)=O`, the Potency result is “inactive”.

For `COc1ccc(-n2c(C)cc(C(=O)CSc3nnc(-c4cccs4)o3)c2C)cc1`, the Potency result was “inactive”.

In the case of `Cc1cc(Cl)c(S(=O)(=O)NCC2CCCO2)cc1OCC(N)=O` (stereo not drawn), the Potency result is “inactive”.

Turning to `COc1ccc(-n2ncc3c(N4CCCc5ccccc54)ncnc32)cc1`, the Potency is 12.6 µM (active).

Turning to `COc1ccc(Oc2ncc3nc(-c4ccc(F)cc4)c(=O)n(C)c3n2)cc1`, the activity change, negative = inhibition was 0.178% [at 11.4 µM].

Consider `CCN(CC)C(=O)CSc1nnc(-c2cccc(OC)c2)o1`, for which the Potency entry was “inactive”.

With `Cc1nn(Cc2ccccc2)c(Cl)c1C(=O)OC1CCOC1=O` (stereo not drawn), the Potency entry is “inactive”.

In the case of `c1ccc(-n2ncc(-c3nn[nH]n3)n2)cc1`, the Potency result was “inactive”.

For the molecule `CC(=O)OCC(=O)[C@@]1(O)CC[C@@H]2[C@H]3CCC4=CC(=O)C=C[C@]4(C)[C@]3(F)[C@@H](O)C[C@@]21C`, the Potency result is “inactive”.

As for `COc1ccccc1N1CCN(C(=O)c2cc(-c3ccc(Br)cc3)on2)CC1`, the Potency entry was “inactive”.

Turning to `c1ccc(Nc2nc(-c3ccncc3)cs2)nc1`, the Potency is 7.94 µM (active).

For the molecule `O=C(Nc1cnccn1)c1cccnc1`, the Potency entry was “inactive”.

For the molecule `Cc1ccc(-c2noc(-c3ccccc3C(=O)NCC3CCCO3)n2)cc1` (stereo not drawn), the Potency is 12.6 µM (active).

As to `COc1ccc(-c2cn3ccsc3n2)cc1`, the Potency is 3.98 µM (active).

Take `CCCCn1c(CN2CCN(CCO)CC2)nc2ccccc21`: the Potency entry was “inactive”.

For the molecule `O=C(CS(=O)(=O)Cc1ccccc1)NCC1CCCO1` (stereo not drawn), the Potency result is “inactive”.

Take `CCOC(=O)c1cc(NC(=O)c2cccnc2)cc(C(=O)OCC)c1`: the Potency entry was “inactive”.

For `COC(=O)c1ccc(NCC(=O)c2ccccc2)cc1`, the Potency is 7.94 µM (active).

Consider `CN(C(=O)COc1ccccc1)c1nnc(-c2ccncc2)s1`, for which the Potency result was “inactive”.

`CN1CCc2[nH]nc(-c3n[nH]c4c3CN(C)CC4)c2C1`: the activity change, negative = inhibition was 2.79% [at 11.4 µM].

For `Cn1c(-c2ccc(C(=O)c3ccccc3)s2)nc2ccccc21`, the Potency is 2.51 µM (active).

Turning to `FC(F)Oc1ccccc1C1CC(c2ccc(Br)s2)Nc2ncnn21` (stereo not drawn), the Potency result is “inactive”.

Regarding `CCC(=O)Nc1ccc(C(=O)CSc2nnc(CNc3ccc(Cl)cc3)o2)cc1OC`, the Potency entry was “inactive”.

For the molecule `CCn1c(SCC(=O)Nc2nc3ccc(OC)cc3s2)nnc1-c1ccoc1C`, the Potency entry is “inactive”.

As for `CC[C@H](c1ccccc1)c1cc(C(C)(C)C)cc(C(C)(C)C)c1O`, the activity change, negative = inhibition was 2.75% [at 11.4 µM].

Turning to `Cn1c2c(c(=O)n(C)c1=O)CN(Cc1ccco1)CN2`, the Potency entry is “inactive”.

For `CC(=O)c1cccc(NC(=O)c2ccncc2)c1`, the Potency entry is “inactive”.

With `O=C1CCCC2=C1C(c1cccs1)n1nc(SCc3ccccc3)nc1N2` (stereo not drawn), the Potency entry is “inactive”.

With `O=C(CSc1nc2c(cnn2-c2ccc(F)cc2)c(=O)[nH]1)N1CCCCCC1`, the Potency result is “inactive”.

Regarding `CS(=O)(=O)N1CCC2(CC1)CN(Cc1cc(C(F)(F)F)cc(C(F)(F)F)c1)C2`, the activity change, negative = inhibition was -0.965% [at 11.4 µM].

In the case of `O=C(c1ccco1)N1CCC2(CC1)CN(c1ncccn1)C2`, the activity change, negative = inhibition is -0.795% [at 11.4 µM].
